From PubChem BioAssay (NCATS)
Results filed as inconclusive are left out. The source made the active and inactive calls. Unless noted, calls come from the whole dose curve; as a rule, active = well fitted curve in either direction with a large enough effect (not every such curve was filed as active); inconclusive = small, poorly fitted or top-dose-only effect, or another doubt; inactive = flat fitted curve, though single readings scatter.

Key:
[1] = molecular target: Lysosomal acid glucosylceramidase (Homo sapiens) (UniProt P04062); assay: Glucocerebrosidase-p2 (AID 348; in the data active = potency below about 10 µM; note: potency is the fitted concentration of half-maximal effect); conditions: purified GBA, blue fluorogenic substrate, 40 min
Summary of the method: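 Normal human glucocerebrosidase (0.2 nM) with blue fluorogenic substrate (80 uM final) in citrate/phosphate pH 5.9 with 10mM sodium taurocholate, 0.01% tween-20; 40 min RT, NaOH/glycine stop; fluorescence Ex 365/Em 440; AC50 from a titration from 0.6 nM upwards.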

[2] = AP1 Signaling Pathway (AID 357); conditions: ME-180 AP-1-bla reporter, EGF-induced, beta-lactamase ratio, 5 h; at 7.69 µM (top of the series) unless noted; note: % is set by controls: 0 for no effect and ±100 for the full control effect
Summary of the method: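 ME-180 cells with beta-lactamase reporter under AP-1 response element, stimulated with EC50 EGF; compounds tested in titration series, 5 h at 37 °C. CCF4 substrate added 2.5 h at room temperature; 460/530 nm emission ratio gave %activity and AC50.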

[3] = molecular target: Cytochrome P450 1A2 (Homo sapiens) (UniProt P05177); assay: p450-cyp1a2 (AID 410; calls by dose curve; note: potency is the fitted concentration of half-maximal effect;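 for activity change, negative = inhibition: -100% = full effect of reference inhibitor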); conditions: recombinant CYP1A2, luciferin-ME demethylation, luminescence; series mostly up to 57 µM
Summary of the method: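 O-Demethylation of luciferin 6' methyl ether by human CYP1A2 is monitored as luciferase luminescence. Substrate sits at Km (100uM); enzyme is 20nM. Values are scaled to 57 uM furafylline as maximal inhibition.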

[4] = NFAT Signaling Pathway (AID 444); conditions: Jurkat NFAT-bla M1, carbachol, beta-lactamase ratio, 5 h; at 7.69 µM (top of the series) unless noted;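 note: carbachol stimulus at about its EC50 of 1 µM final; % is set by controls: 0 for no effect and ±100 for the full control effect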
Summary of the method: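 Jurkat cells carrying an NFAT-driven β-lactamase reporter and co-transfected muscarinic M1 receptor were treated with compound plus carbachol (1 uM final, an EC50 level) for 5 h at 37 °C. CCF4 loading followed for 1 h at RT; 460/530 nm ratio gave %activity.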

[5] = Stat Signaling Pathway (AID 446); conditions: ME-180 (cervical carcinoma) SIE beta-lactamase reporter, IL-6 stimulated, 5 h; at 7.69 µM (top of the series) unless noted;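 note: ME-180 cervical cancer cells given 40 pM IL-6 alongside compound; SIE-controlled beta-lactamase reporter measured as 460/530 nm FRET emission ratio; % is set by controls: 0 for no effect and ±100 for the full control effect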
Summary of the method: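 FRET read-out (405 nm excitation, 460/530 nm emission) of a beta-lactamase reporter under a STAT-inducible element in ME-180 cervical carcinoma cells. Cells with compound receive 40 pM IL-6 for 5 h. Values are normalised to AC90 stimulation and AC90 JAK-inhibitor controls.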

[6] = molecular target: Glucocorticoid receptor (Homo sapiens) (UniProt P04150); assay: GR-GFP Redistribution (AID 450;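 active = compounds whose dose series gives a full or clear partial fitted curve of increased nuclear translocation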; note: potency is the fitted concentration of half-maximal effect); conditions: U2OS GR-GFP nuclear translocation, laser cytometry, 2 h
[7] = molecular target: Glucocorticoid receptor (Homo sapiens) (UniProt P04150); assay: GR-EFC Redistribution (AID 451; calls by dose curve; note: potency is the fitted concentration of half-maximal effect); conditions: CHO-K1 GR-EFC translocation, beta-gal luminescence, 2 h
Summary of the method: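 CHO-K1 cells stably expressing nuclear-localized β-gal enzyme acceptor and GR fused C-terminally to the enzyme donor fragment; ligand-driven nuclear translocation restores β-gal by complementation. Compounds titrated up to 46 uM final, 2 h at 37 °C; luminescence read.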

[8] = molecular target: Mitogen-activated protein kinase 10 (Mus musculus) (UniProt Q61831); assay: JNK3 AlphaScreen Assay (AID 530); conditions: JNK3 lysate, c-Jun phosphorylation; series mostly up to 57.1 µM;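 note: kinase came from lysate of stimulated human HepG2 cells; signal reports phosphorylation of biotinylated GST-cJun 1-79 at Ser73 with 10 µM ATP; % is set by controls: 0 for no effect and ±100 for the full control effect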
Summary of the method: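 Phosphorylation of biotinylated GST-cJun(1-79) at Ser73 is measured by AlphaScreen proximity luminescence. Enzyme is JNK3 in HepG2 lysates activated with interleukin-1beta and tumor necrosis factor alpha; ATP is 10 uM final.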

[9] = molecular target: 3',5'-cyclic-AMP phosphodiesterase 4B (Homo sapiens) (UniProt Q07343); assay: qHTS Assay for Inhibitors of PDE-IV (AID 607; active = well fitted activation curve with a large enough effect in the main read-out, with a control signal flat, not every such curve was filed as active; note: % of control where 0% means no effect); conditions: HEK293 ACTOne CNG channel cells, membrane potential fluorescence; series mostly up to 22.9 µM
Summary of the method: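 Cell-based read-out of cAMP via a modified cyclic nucleotide-gated channel and membrane potential dye (535/590 nm) in HEK293 cells expressing PDE4 endogenously. Compounds tested up to 22.9 uM final; 100 uM RO 20-1724 reference.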

[10] = molecular target: Cytochrome P450 3A4 (Homo sapiens) (UniProt P08684); assay: qHTS Assay for Activators of Cytochrome P450 3A4 (AID 885; active = well fitted curve in the direction sought with a large enough effect; an effect the other way counts as inactive or inconclusive; note: nearly all actives have a fitted effect of over 65% in size); conditions: recombinant CYP3A4, Luciferin-PPXE luminescence, 60 min; series mostly up to 57.1 µM
Summary of the method: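 Luminescent readout of luciferin formed from 25 uM Luciferin-PPXE (KM level) by 20 nM CYP3A4 in 200 mM KPO4, with 60 min NADPH-driven reaction at room temperature after 10 min compound exposure. Ketoconazole (57 uM) defined 100% inhibition.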

[11] = qHTS Assay for Lipid Storage Modulators (AID 1519; calls by dose curve); conditions: Drosophila S3 cells, BODIPY lipid droplet/cell ratio, laser cytometry, cells loaded with oleic acid; for activity change, negative = inhibition: at 57.5 µM (top of the series)
Summary of the method: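 Cells seeded at 5,000 per well were treated with compounds over a concentration series and loaded with oleic acid (400 uM, as added). Lipid droplet fluorescence (488 nm excitation, 500-530 nm channel) was read by laser-scanning cytometry and normalized to 20 uM Triacsin C.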

[12] = molecular target: Ubiquitin carboxyl-terminal hydrolase 1 (Homo sapiens) (UniProt O94782); assay: Inhibitors of USP1/UAF1: Pilot qHTS (AID 504865; active = well fitted curve in the direction sought with a large enough effect; an effect the other way counts as inactive or inconclusive;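 note: rhodamine fluorescence freed from ubiquitin-rhodamine substrate followed over time; top concentration of the series differs between compounds; % is set by controls: 0 for no effect and ±100 for the full control effect; nearly all actives have a fitted effect of over 35% in size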); conditions: purified USP1/UAF1, Ub-rhodamine cleavage fluorescence; series mostly up to 54.9 µM
Summary of the method: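 Enzyme-free wells gave the negative control, while test wells held 1nM USP1/UAF1 preincubated with compound for 15 min at room temperature. Ub-Rho at 150nM final started the reaction, and fluorescence at 480/540 nm was recorded kinetically.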

[13] = Confirmation and Secondary Assay for Modulators of Hemoglobin Beta Chain Splicing at IVS2 654 locus (AID 910; active = well fitted curve in the direction sought with a large enough effect; an effect the other way counts as inactive or inconclusive;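 note: per-well total GFP intensity by laser scanning cytometry after 2-day treatment; % of control where 0% means no effect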); conditions: HeLa EGFP-654 splicing reporter, GFP fluorescence, 48 h; series mostly up to 38.3 µM
Summary of the method: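 HeLa cells stably carrying EGFP interrupted by mutant beta-globin IVS2-654 intron (CMV-driven) were treated with compound for 2 days at 37C; corrected splicing was scored as total peak GFP intensity per well (488 nm excitation, 500-520 nm emission).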

[14] = Confirmation and Secondary Assay for Modulators of Hemoglobin Beta Chain Splicing at IVS2 705 locus (AID 930; active = well fitted curve in the direction sought with a large enough effect; an effect the other way counts as inactive or inconclusive;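 note: HeLa cells stably expressing the EGFP-705 splicing reporter; GFP fluorescence per well restored by corrected splicing of the IVS2-705 intron in EGFP; % of control where 0% means no effect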); conditions: HeLa EGFP-705 splicing reporter, GFP fluorescence, 48 h; series mostly up to 38.3 µM
Summary of the method: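 First, HeLa EGFP-705 cells are seeded at 500/well in Optimem with 2% FCS and left overnight. Next, compound or DMSO is added for 2 days. Finally wells are laser-scanned and total peak GFP intensity scored.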

[15] = molecular target: Cytochrome P450 3A4 (Homo sapiens) (UniProt P08684); assay: qHTS Assay for Inhibitors and Substrates of Cytochrome P450 3A4 (AID 884; active = well fitted curve in the direction sought with a large enough effect; an effect the other way counts as inactive or inconclusive; note: nearly all actives have a fitted effect of over 50% in size; note: potency is the fitted concentration of half-maximal effect); conditions: recombinant CYP3A4, Luciferin-PPXE luminescence; series mostly up to 57.1 µM
Summary of the method: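 Luminescent readout of luciferin produced by CYP3A4 (20 nM) dealkylation of Luciferin-PPXE, 25 uM (its KM). NADPH-driven reaction ran 60 min at RT after 10 min compound preincubation; data scaled to 57 uM ketoconazole as 100% inhibition.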

[16] = molecular target: Cytochrome P450 2C19 (Homo sapiens) (UniProt P33261); assay: qHTS Assay for Inhibitors and Substrates of Cytochrome P450 2C19 (AID 899; active = well fitted curve in the direction sought with a large enough effect; an effect the other way counts as inactive or inconclusive; note: nearly all actives have a fitted effect of over 60% in size; note: potency is the fitted concentration of half-maximal effect); conditions: recombinant CYP2C19, luciferin-H EGE luminescence; series mostly up to 57.1 µM
Summary of the method: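 Human CYP2C19 (5nM) with Luciferin-H EGE at 10uM (its KM) in 50mM KPO4 was preincubated with compound for 10 min at 37C. NADPH regeneration started a 60 min 37C reaction. Luciferin was read by luminescence, normalized to 57uM ketoconazole.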

[17] = molecular target: Cytochrome P450 2D6 (Homo sapiens) (UniProt P10635); assay: qHTS Assay for Inhibitors and Substrates of Cytochrome P450 2D6 (AID 891; active = well fitted curve in the direction sought with a large enough effect; an effect the other way counts as inactive or inconclusive; note: nearly all actives have a fitted effect of over 60% in size; note: potency is the fitted concentration of half-maximal effect); conditions: recombinant CYP2D6, luciferin-ME EGE luminescence; series mostly up to 57.1 µM
Summary of the method: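 Luminescent read-out of luciferin formed by 5 nM human CYP2D6 demethylating 30 uM Luciferin-ME EGE (Km level) over 60 min at room temperature after NADPH regeneration addition. Data normalized to full inhibition by 1.43 uM quinidine.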

[18] = measured here: cell count channel max response
[19] = measured here: lipid channel max response

Cytochrome P450 1A2 (Homo sapiens), sequence (P05177 whole entry, looked up): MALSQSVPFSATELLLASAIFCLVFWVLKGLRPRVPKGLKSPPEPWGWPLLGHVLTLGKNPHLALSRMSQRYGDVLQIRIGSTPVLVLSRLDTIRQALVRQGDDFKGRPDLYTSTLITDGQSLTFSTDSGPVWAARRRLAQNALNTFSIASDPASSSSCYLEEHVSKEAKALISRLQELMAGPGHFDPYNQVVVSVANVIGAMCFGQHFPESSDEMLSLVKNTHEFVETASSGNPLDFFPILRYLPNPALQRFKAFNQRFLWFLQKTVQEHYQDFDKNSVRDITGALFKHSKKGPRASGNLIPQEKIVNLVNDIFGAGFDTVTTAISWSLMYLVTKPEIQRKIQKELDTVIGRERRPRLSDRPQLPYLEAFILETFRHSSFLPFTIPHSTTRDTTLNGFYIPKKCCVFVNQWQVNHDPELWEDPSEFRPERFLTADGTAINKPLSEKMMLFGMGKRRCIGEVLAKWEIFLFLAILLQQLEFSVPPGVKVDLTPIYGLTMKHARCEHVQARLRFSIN
Glucocorticoid receptor (Homo sapiens), sequence (P04150 whole entry, looked up, the tested form may be a part): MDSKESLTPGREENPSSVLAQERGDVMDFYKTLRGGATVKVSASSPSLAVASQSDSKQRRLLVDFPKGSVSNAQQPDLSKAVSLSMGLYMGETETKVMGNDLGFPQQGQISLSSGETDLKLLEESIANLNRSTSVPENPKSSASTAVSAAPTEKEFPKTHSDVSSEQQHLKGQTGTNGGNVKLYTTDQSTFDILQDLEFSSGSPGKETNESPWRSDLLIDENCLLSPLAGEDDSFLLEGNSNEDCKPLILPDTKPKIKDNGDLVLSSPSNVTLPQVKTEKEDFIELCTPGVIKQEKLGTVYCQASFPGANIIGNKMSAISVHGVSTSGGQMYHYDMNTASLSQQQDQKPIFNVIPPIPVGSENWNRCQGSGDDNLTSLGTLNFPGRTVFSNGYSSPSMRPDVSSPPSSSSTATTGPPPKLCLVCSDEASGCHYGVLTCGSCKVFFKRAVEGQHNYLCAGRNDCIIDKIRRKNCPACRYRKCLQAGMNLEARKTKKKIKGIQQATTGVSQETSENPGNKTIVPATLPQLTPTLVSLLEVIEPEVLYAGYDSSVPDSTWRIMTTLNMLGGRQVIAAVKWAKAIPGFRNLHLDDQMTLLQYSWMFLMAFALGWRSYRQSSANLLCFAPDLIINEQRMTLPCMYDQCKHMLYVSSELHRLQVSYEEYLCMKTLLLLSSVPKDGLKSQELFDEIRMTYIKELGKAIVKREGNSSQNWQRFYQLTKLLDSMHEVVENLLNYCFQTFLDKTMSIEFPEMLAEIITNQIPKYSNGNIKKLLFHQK
3',5'-cyclic-AMP phosphodiesterase 4B (Homo sapiens), sequence (Q07343 whole entry, looked up): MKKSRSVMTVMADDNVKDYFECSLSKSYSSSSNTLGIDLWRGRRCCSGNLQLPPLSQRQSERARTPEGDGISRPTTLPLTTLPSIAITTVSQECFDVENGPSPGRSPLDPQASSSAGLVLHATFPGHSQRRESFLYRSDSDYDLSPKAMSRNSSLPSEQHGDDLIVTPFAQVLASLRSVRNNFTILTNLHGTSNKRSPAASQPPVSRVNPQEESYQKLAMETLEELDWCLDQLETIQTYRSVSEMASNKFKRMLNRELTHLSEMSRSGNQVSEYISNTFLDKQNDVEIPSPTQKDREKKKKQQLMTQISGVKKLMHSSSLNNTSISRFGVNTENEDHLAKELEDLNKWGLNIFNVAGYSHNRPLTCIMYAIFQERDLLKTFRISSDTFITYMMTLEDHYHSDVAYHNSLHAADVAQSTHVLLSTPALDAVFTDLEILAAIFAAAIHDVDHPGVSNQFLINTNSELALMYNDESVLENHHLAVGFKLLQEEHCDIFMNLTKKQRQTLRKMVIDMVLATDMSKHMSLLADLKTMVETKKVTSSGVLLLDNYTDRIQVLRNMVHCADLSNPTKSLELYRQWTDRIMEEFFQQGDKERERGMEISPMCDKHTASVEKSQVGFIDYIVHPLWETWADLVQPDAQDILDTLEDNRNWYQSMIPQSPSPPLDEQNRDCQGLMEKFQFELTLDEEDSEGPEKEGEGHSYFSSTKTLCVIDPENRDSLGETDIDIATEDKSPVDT
Lysosomal acid glucosylceramidase (Homo sapiens), sequence (P04062 whole entry, looked up): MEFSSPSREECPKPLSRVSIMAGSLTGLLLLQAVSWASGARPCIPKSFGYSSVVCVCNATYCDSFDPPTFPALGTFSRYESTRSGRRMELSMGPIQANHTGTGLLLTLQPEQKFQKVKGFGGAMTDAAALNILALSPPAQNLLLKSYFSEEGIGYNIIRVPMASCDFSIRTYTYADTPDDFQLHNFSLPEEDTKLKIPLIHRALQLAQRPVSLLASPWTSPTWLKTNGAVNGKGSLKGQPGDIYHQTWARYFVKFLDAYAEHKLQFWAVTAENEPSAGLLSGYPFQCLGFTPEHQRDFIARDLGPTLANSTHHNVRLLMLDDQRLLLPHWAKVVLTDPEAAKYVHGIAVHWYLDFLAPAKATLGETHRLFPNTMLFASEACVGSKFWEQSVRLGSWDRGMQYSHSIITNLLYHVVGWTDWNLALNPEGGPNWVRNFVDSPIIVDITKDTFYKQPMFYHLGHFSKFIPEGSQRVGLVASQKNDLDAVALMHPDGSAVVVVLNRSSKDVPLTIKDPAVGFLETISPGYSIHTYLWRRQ
Cytochrome P450 3A4 (Homo sapiens), sequence (P08684 whole entry, looked up): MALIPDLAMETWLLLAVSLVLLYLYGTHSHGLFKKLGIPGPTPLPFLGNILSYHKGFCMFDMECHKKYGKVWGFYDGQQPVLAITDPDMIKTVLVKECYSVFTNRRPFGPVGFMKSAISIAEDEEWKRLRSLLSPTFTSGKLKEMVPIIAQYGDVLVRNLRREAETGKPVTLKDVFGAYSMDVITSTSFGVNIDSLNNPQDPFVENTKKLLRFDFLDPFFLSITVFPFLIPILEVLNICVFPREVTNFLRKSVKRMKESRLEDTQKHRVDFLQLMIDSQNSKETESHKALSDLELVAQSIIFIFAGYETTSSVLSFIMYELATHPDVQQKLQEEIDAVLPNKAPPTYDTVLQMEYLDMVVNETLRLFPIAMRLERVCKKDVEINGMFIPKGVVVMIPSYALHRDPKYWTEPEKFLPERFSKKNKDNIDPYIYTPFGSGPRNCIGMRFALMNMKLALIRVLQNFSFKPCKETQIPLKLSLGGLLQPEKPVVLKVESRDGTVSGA
Cytochrome P450 2C19 (Homo sapiens), sequence (P33261 whole entry, looked up): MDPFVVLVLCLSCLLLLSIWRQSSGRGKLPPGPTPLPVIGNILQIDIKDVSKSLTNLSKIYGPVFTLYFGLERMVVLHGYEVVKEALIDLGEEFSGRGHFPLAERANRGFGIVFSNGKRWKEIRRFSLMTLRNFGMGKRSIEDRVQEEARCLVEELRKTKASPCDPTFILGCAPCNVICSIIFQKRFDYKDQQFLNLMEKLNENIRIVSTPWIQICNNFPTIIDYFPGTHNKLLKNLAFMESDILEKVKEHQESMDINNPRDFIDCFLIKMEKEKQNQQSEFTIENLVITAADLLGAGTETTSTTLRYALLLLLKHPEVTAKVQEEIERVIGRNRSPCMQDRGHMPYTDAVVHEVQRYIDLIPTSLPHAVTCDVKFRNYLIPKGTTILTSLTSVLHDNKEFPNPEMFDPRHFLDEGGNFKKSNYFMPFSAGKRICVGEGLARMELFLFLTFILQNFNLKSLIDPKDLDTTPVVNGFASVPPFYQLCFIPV
Cytochrome P450 2D6 (Homo sapiens), sequence (P10635 whole entry, looked up): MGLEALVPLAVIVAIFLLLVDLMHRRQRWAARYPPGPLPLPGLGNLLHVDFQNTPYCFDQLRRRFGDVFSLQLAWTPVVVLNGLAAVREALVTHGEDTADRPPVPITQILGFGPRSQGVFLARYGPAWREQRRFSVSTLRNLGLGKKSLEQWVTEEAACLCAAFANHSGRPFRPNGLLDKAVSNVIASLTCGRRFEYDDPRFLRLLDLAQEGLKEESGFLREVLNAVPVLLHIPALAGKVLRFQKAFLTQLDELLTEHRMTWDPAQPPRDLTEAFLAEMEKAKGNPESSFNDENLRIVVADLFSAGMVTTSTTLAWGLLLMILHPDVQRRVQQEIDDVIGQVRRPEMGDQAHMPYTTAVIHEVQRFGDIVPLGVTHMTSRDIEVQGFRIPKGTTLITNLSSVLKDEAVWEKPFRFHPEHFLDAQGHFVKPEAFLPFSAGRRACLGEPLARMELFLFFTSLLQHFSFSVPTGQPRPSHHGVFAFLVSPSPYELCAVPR
Ubiquitin carboxyl-terminal hydrolase 1 (Homo sapiens), sequence (O94782 whole entry, looked up): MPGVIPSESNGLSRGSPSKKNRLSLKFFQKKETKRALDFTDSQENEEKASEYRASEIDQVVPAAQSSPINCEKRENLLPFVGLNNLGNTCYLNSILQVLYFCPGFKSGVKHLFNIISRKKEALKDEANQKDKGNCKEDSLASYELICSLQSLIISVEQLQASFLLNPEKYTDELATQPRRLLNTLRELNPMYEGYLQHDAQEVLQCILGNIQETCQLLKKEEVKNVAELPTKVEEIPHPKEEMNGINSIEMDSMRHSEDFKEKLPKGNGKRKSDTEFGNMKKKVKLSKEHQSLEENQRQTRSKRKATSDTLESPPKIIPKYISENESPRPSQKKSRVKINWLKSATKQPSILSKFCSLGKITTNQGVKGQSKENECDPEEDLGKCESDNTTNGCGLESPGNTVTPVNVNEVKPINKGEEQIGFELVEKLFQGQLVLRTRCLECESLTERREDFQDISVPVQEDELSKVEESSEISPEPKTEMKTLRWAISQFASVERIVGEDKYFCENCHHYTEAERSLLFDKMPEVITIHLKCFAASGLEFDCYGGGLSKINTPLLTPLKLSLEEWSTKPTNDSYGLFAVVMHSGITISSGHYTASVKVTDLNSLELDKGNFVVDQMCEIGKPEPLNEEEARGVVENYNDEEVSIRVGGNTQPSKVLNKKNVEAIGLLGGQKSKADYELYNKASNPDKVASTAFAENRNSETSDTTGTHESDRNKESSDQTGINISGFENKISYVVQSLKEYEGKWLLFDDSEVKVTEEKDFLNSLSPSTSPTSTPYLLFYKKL

COCCn1c(=O)c(C)nc2cnc(Nc3cccc(OC)c3)nc21
-22.1%: max response [11, 19]
active: Potency [3] 1 µM
inactive: Potency [1] > 11.4 µM | activity change, negative = inhibition [2] 7.44% | activity change, negative = inhibition [4] 5.07% | activity, negative = inhibition [5] -7.83% | Potency [6] > 9.22 µM | Potency [7] > 46 µM | Potency [8] | Potency [9] | Potency [10] | activity change, negative = inhibition [11] -6.39% | Potency [12]
-14.8%: max response [11, 18]

FC(F)(F)c1cc(CN2CCC3(CCNCC3)CC2)cc(C(F)(F)F)c1
-9.72%: max response [11, 19]
inactive: Potency [1] > 11.4 µM | activity change, negative = inhibition [2] 3.22% | Potency [3] | activity change, negative = inhibition [4] 9.54% | activity, negative = inhibition [5] 1.83% | Potency [7] > 46 µM | Potency [8] | Potency [9] | Potency [10] | activity change, negative = inhibition [11] -1.92%
-8.05%: max response [11, 18]

N#CCCn1c(=O)cnc2cnc(N3CCNCC3)nc21
14.3%: max response [11, 18]
active: Potency [3] 12.6 µM
inactive: Potency [1] > 11.4 µM | activity change, negative = inhibition [2] -10.6% | activity change, negative = inhibition [4] 3.67% | activity, negative = inhibition [5] -12.7% | Potency [6] > 9.22 µM | Potency [8] | Potency [9] | activity change, negative = inhibition [11] 4.17%
19.4%: max response [11, 19]

COc1ccc2[nH]cc(CCNc3cc(-c4ccoc4)ncn3)c2c1
active: Potency [3] 0.631 µM
inactive: Potency [1] > 11.4 µM | activity change, negative = inhibition [2] -5.94% | activity change, negative = inhibition [4] 2.58% | activity, negative = inhibition [5] 2.87% | Potency [6] > 46 µM | Potency [7] > 46 µM | Potency [8] | Potency [9] | Potency [10] | Potency [13] | outcome [14] | activity change, negative = inhibition [11] 11% | Potency [12]
17.6%: max response [11, 19]
6.67%: max response [11, 18]

COc1ccc2[nH]cc(CCNc3ncnc4ccc(-c5ccc(C(=O)N(C)C)cc5)cc34)c2c1
active: Potency [3] 12.6 µM | Potency [15] 2.51 µM | Potency [16] 7.94 µM
inactive: Potency [1] > 11.4 µM | activity change, negative = inhibition [2] -28% | activity change, negative = inhibition [4] 5.5% | activity, negative = inhibition [5] -28.2% | Potency [6] > 46 µM | Potency [7] > 46 µM | Potency [8] | Potency [9] | Potency [10] | Potency [13] | outcome [14] | activity change, negative = inhibition [11] 0.717%
-23.3%: max response [11, 18] | max response [11, 19]

COc1ccccc1CN1CCC2(CC1)CCN(S(=O)(=O)c1ccccc1)CC2
inactive: Potency [1] > 11.4 µM | activity change, negative = inhibition [2] -0.16% | Potency [3] | activity, negative = inhibition [5] 5.45% | Potency [7] > 46 µM | Potency [8] | Potency [9] | activity change, negative = inhibition [11] 0.93%
19%: max response [11, 18]
active: Potency [17] 0.158 µM
23.6%: max response [11, 19]

COc1ccc(Oc2ncc3nc(-c4cc(F)cc(F)c4)c(=O)n(C)c3n2)cc1
active: Potency [3] 3.16 µM | Potency [15] 5.01 µM
13.4%: max response [11, 18]
-2.06%: max response [11, 19]
inactive: Potency [1] > 11.4 µM | activity change, negative = inhibition [2] 18.9% | activity change, negative = inhibition [4] -15.3% | Potency [6] > 9.22 µM | Potency [7] > 46 µM | Potency [8] | Potency [10] | activity change, negative = inhibition [11] -5.54%

N#CCCn1c(=O)c(-c2ccc(Cl)cc2)nc2cnc(Oc3cccc(Cl)c3)nc21
10.2%: max response [11, 19]
4.81%: max response [11, 18]
inactive: Potency [1] > 11.4 µM | activity change, negative = inhibition [2] 23.4% | Potency [3] | activity change, negative = inhibition [4] 14.7% | Potency [6] > 9.22 µM | Potency [7] > 46 µM | Potency [8] | Potency [9] | activity change, negative = inhibition [11] 4.13%

COCC(=O)N1CCC2(CC1)CN(Cc1nccs1)C2
inactive: Potency [1] > 11.4 µM | activity change, negative = inhibition [2] -21.4% | Potency [3] | Potency [7] > 46 µM | Potency [8] | Potency [9] | Potency [15] | Potency [17] | Potency [16] | activity change, negative = inhibition [11] 3.6%
13.5%: max response [11, 19]
4.27%: max response [11, 18]

O=C(c1cc(C(F)(F)F)cc(C(F)(F)F)c1)N1CCC[C@@]2(CCN(c3ccccc3)C2)C1
10.6%: max response [11, 18] | max response [11, 19]
inactive: Potency [1] > 11.4 µM | activity change, negative = inhibition [2] 0.763% | Potency [3] | activity, negative = inhibition [5] 2.5% | Potency [7] > 46 µM | Potency [8] | Potency [9] | Potency [10] | activity change, negative = inhibition [11] -3.81%
